An excerpt weighted towards active compounds, which were near 4% of everything screened.
NALP3 yeast inh – inhibitors of NALP3 inflammasome in yeast | AID 2825 | 0.39% of 330,000 active | inhibition, % at 10 µM | Yeast reconstituted NLRP3/ASC/caspase-1, beta-gal luminescence, 24 h;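 active means inhibition of 50% or more; inactive means inhibition below 50%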
NALP1 yeast inh – NALP1 inhibition | S. cerevisiae NALP1/ASC/caspase-1 growth, X-gal OD620, 72 h | inhibition, % at 10 µM | 0.61% of 280,000 active; in the data active means inhibition mostly above about 24%, no sharp cut-off; inactive means mostly below about 32%
tim23-1 inh – tim23-1 yeast growth inhibition. 1.3% of 330,000 active. S. cerevisiae tim23-1 growth, BacTiter-Glo luminescence, 24 h. inhibition, % at 20 µM;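 active means growth inhibition of the mutant yeast at or above 50%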;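 further: temperature-sensitive mutant grown at 25 °C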
tim10-1 inh – inhibits growth of tim10-1 mutant yeast. inhibition, % at 20 µM. AID 463190. S. cerevisiae tim10-1 ts strain growth, BacTiter-Glo, 24 h. 2.2% of 330,000 active;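 active means inhibition of at least 40%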;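 further: mutant grown at 25 °C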
TIM10 inh – growth inhibitors of TIM10 yeast strain; inhibition, % at 10 µM; S. cerevisiae TIM10 strain growth, BacTiter-Glo luminescence, 24 h; 1.4% of 330,000 active;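 active means inhibition of 40% or more at the single tested concentration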;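 further: wild-type TIM10 isogenic control strain grown at permissive 25 °C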
NALP3 confirm – NALP3 inhibition confirmation in yeast; shares compounds with NALP3 yeast inh; yeast expressing human NALP3, luminescence; inhibition, % at 10 µM; 81% of 1,300 active; AID 435006; in the data active means inhibition above about 48%
Casp1-ASC yeast – caspase-1-ASC yeast counter-screen hit. yeast expressing Caspase-1-ASC, luminescence counter screen. 66% of 1,000 active. shares compounds with NALP3 yeast inh. AID 488784. inhibition, % at 10 µM
NALP3 retest – yeast NALP3 inhibition, confirmed on retest. 53% of 1,000 active. shares compounds with NALP3 yeast inh. AID 488794. yeast expressing human NALP3, luminescence read-out. inhibition, % at 10 µM
Of the large screens only hits and unclear results are named; the others gave an inactive call (follow-up assays come after a bar, where shown). Unless noted, no stated cut-off is given here; in the data, active means inhibition above about 50%; inactive means the rest.

CN1C(=O)C(=Cc2ccccc2OCc2ccccc2Cl)C(=O)N(C)C1=O	none (no result: NALP1 yeast inh)
CCCCOc1ccc(CCN)cc1Cl	NALP1 yeast inh 47.5
O=C(Cc1ccccc1F)N1CCN(CC(=O)N2CCCC2)CC1	none (no result: NALP1 yeast inh)
Cc1c(C)c2ccc(OCC(=O)N3C[C@H]4C[C@@H](C3)c3cccc(=O)n3C4)cc2oc1=O	NALP1 yeast inh 40.3
O=C(CCCc1ccccc1)NCCc1cnc[nH]1	none
COc1ccc(CCN)cc1O	none (no result: NALP1 yeast inh)
Cc1[nH]c2ccc(OC(F)(F)F)cc2c1CCNCc1cccc([N+](=O)[O-])c1	none
C[C@]12CCC(=O)C[C@@H]1CC[C@@H]1[C@@H]2CC[C@]2(C)[C@@H](O)CC[C@@H]12	NALP3 yeast inh 50.1 (no result: NALP1 yeast inh) | NALP3 confirm 54.7 | Casp1-ASC yeast 59.6 | NALP3 retest inactive
CCOc1c(Cl)cc(CNCCc2c[nH]c3ccccc23)cc1OC	none
C[C@]12CCC3C(CC[C@H]4C[C@@H](O)CC[C@]34C)C1C[C@@H](O)[C@]2(C)O (stereo partly specified)	NALP3 yeast inh 50.1 (no result: NALP1 yeast inh) | NALP3 confirm 56.8
CC12CCC3C(CCC4C/C(=N/O)CCC43C)C1CCC2O (stereo unspecified)	NALP3 yeast inh 62.6 | NALP3 confirm inactive | Casp1-ASC yeast 62.6 | NALP3 retest inactive
C[C@]12CCC3C(CC[C@H]4C[C@@H](O)CC[C@]34C)[C@H]1CC[C@H]2O (stereo partly specified)	NALP3 yeast inh 51.1 (no result: NALP1 yeast inh) | NALP3 confirm 57.5
COC(=O)C1=C(c2cccc(C#N)c2)C[C@@H]2CC[C@H]1N2C(=O)N1CCCCC1	none (no result: NALP1 yeast inh)
COC(=O)C1=C(c2ccc(F)cc2F)C[C@@H]2CC[C@H]1N2C(=O)NC1Cc2ccccc2C1	none (no result: NALP1 yeast inh) | NALP3 confirm inactive
CCCCC/C(=N\O)c1c[nH]c2ccccc12	NALP3 yeast inh 54.9 | NALP3 confirm 56.8 | Casp1-ASC yeast 53.1 | NALP3 retest inactive
C[C@]12CCC3C(CC[C@@H]4CC(=O)CC[C@]34C)C1CC[C@@H]2O (stereo partly specified)	NALP3 yeast inh 68.0 (no result: NALP1 yeast inh) | NALP3 confirm 57.8
Fc1ccc(CCNCc2cccc(Cl)c2)cc1	NALP1 yeast inh 40.6
CC(C)COC(=O)c1ccccc1C(=O)OCC(C)C	none
CC(OC(=O)c1cn(C)c2ccccc12)C(=O)N(C)c1ccccc1 (stereo unspecified)	none (no result: NALP1 yeast inh)
C[C@]12CCC3C(C1CCC2=O)[C@H](O)C[C@H]1C[C@@H](O)CC[C@]31C (stereo partly specified)	none (no result: NALP1 yeast inh)
O=C(COC(=O)Cc1ccccc1)NC12CC3CC(CC(C3)C1)C2	NALP1 yeast inh 24.2
CC(C)Oc1ccc(CCN)cc1Cl	NALP3 yeast inh 52.5, NALP1 yeast inh 44.1 | NALP3 confirm 56.5 | Casp1-ASC yeast inactive | NALP3 retest inactive
COC(=O)C1=C(c2cccc(Cl)c2)C[C@@H]2CC[C@H]1N2C(=O)N1CCCC1	none (no result: NALP1 yeast inh)
COc1ccc2c3c1OC1[C@H](O)CCC4[C@@H](C2)N(C)CC[C@]314 (stereo partly specified)	none (no result: NALP1 yeast inh)
C[C@]12CC[C@H](O)C[C@H]1CC[C@@H]1[C@@H]2CC[C@]2(C)C(=O)CC[C@@H]12	NALP3 yeast inh 54.2 (no result: NALP1 yeast inh) | NALP3 confirm 67.5 | Casp1-ASC yeast 64.5 | NALP3 retest 56.1
C[C@]12CC[C@H](O)CC1C(=O)CC1C2CC[C@@]2(C)C1CC[C@@H]2O (stereo partly specified)	none (no result: NALP1 yeast inh) | NALP3 confirm inactive | Casp1-ASC yeast 50.3 | NALP3 retest inactive
Cc1ccc(NC(=O)c2cc(-c3ccccc3)n(CCCN3CCOCC3)c2C)cc1	NALP1 yeast inh 37.3
Cc1ccc(Cn2ccccc2=N)cc1	none (no result: NALP3 yeast inh, tim23-1 inh, tim10-1 inh, TIM10 inh)
CCn1nc(-c2cccs2)nc2c(=O)n(C)c(=O)nc1-2	NALP1 yeast inh 33.1 (no result: NALP3 yeast inh, tim23-1 inh, tim10-1 inh, TIM10 inh)
COc1cccc(CNCCc2ccc(F)cc2)c1	none
C[C@]12CC(=O)CC1CCC1C2CC[C@@]2(C)C1CC[C@@H]2O (stereo partly specified)	NALP3 yeast inh 59.7, NALP1 yeast inh 42.0 | NALP3 confirm 61.2 | Casp1-ASC yeast 62.8 | NALP3 retest inactive
Cc1ccccc1NC(=O)c1cc(-c2ccccc2)n(CCCN2CCOCC2)c1C	none
C[C@]12C[C@@H](O)[C@H](O)CC1=CCC1C2CC[C@@]2(C)C1CC[C@@H]2O (stereo partly specified)	NALP3 yeast inh 58.3 (no result: NALP1 yeast inh) | NALP3 confirm 55.0
CCCCC/C(=N/O)c1c(C)[nH]c2ccccc12	none
